The values that follow come from ChEMBL document CHEMBL3988442, “University of Dundee, Small-Polar-MMV Screening Library” (2021).

The campaign covered roughly 48,000 compounds. About 13,000 (27%) showed an effect of 50% or more. This is one part of the list.

The test deals with Wolbachia pipientis. Nature of the test: Anti-Wolbachia Cell-Based Screen. It counts as functional. Set-up: scale not given: in the data most compounds retested in dose-response had high values. Particulars: 5 µM.
Turning to `COCC(C)(C)NC(=O)CC(c1ccccc1)C(F)(F)F` (centres undefined), the “Percent Effect” value is reported as 0.4415%.
Then `COc1nc2ccccc2cc1C1CC(=O)Nc2n[nH]c(C3CCC3)c21` (centres undefined), with 94.97%; and `CCn1cc(C(=O)N2CCOC(c3nc(-c4cccs4)no3)C2)cn1` (centres undefined), with 116.8%.
Then `Cc1nncn1CCNC(=O)C1SCCc2sccc21` (centres undefined), with 0.3971%; and `Cc1nccn1CCC(=O)N1CCC2(CCC(=O)N(CC3CC3)C2)CC1`, with 117.2%.
The value for `O=C(Nc1cc(F)ccc1OCC1CCCO1)c1ccccn1` (centres undefined) was -3.019%.
`CCCC(C)(C)NC(=O)c1ccc(CC2CC(=O)NC2=O)cc1` (centres undefined): the “Percent Effect” value is given as -6.168%.
The value for `CCC(Nc1nc(C(F)(F)F)nc2ccccc12)C(=O)O` (centres undefined) was 14.92%; that for `CN1CCN(C2CCN(CCOc3ccccc3F)CC2)C1=O` was 107.7%.
With `CC(=O)N(C)CC(=O)NCC1(c2cccc(C)c2)CCCC1`, the “Percent Effect” value is -4.333%.
`CCN1CCN(S(=O)(=O)N2CCCC2)[C@H]2CS(=O)(=O)C[C@H]21`: the “Percent Effect” value is -2.731%.
`COCCC1(CO)CCCN(Cc2cc(C(F)(F)F)ccc2F)C1` (centres undefined): the “Percent Effect” value is on record as 0.6502%.
As to `Cc1cc(N2CCN(Cc3ccc(-c4cc[nH]n4)o3)CC2)cc(C)n1`, the “Percent Effect” value is recorded as 1.091%.
Then `CN1Cc2c(C(=O)NC3CCCCC3)ncn2-c2ccccc2S1(=O)=O.O=C(O)C(F)(F)F`, with 115.3%; and `O=C(C1CCCO1)N1CCc2ncnc(NC3CCC3)c2CC1.O=C(O)C(F)(F)F` (centres undefined), with 103.9%.
For the compound `CCN(Cc1cccc(NC(=O)COCCOC)c1)C(C)=O`, the “Percent Effect” value was -8.699%.
For the compound `CSc1ccsc1C(=O)N1CCN(CC(C)(C)O)CC1`, the “Percent Effect” value amounted to 6.232%.
The value for `O=C(NCC1CCOC1)c1cc(-c2ccccc2Cl)[nH]n1` (centres undefined) was -16.18%; that for `COC(=O)[C@H]1C[C@@H](O)CCN1S(=O)(=O)c1cc(Cl)ccc1OC` was -10.78%.
Then `CCOC(=O)CCCc1ccc2c(c1)CC(=O)N2`, with 6.435%; and `Cc1ccc(-c2csc(N)c2C#N)cc1`, with -4.785%.
For `Cc1nc(CN2CCCC2Cn2cccn2)nc2ccccc12` (centres undefined), the “Percent Effect” value is on record as 5.126%.
Then `Cc1ccc(N2C[C@H]3CCC[C@@]3(COc3cccnc3)C2)nn1.O=C(O)C(F)(F)F.O=C(O)C(F)(F)F`, with -0.008691%.
The value for `Cc1cn(CC(=O)N(C)Cc2cccc3ncccc23)c(=O)[nH]c1=O` was -19.07%; that for `CC(C)(C)c1ccc2c(c1)CCN2C(=O)c1ccc(=O)[nH]n1` was -4.388%; that for `CC(C)c1nnc(CN2CCCC2C(=O)OCc2ccccc2)o1` (centres undefined) was 4.736%.
As to `CCN(Cc1ccc(OC)c(F)c1)Cc1nc2c(cnn2C)c(=O)[nH]1`, the “Percent Effect” value is listed as 142.5%.
In the case of `COc1ccc(NC(=O)NCc2cccc(N(C)C)n2)c(Cl)c1`, the “Percent Effect” value was 3.933%.
The value for `CCOc1cc(CNCc2ncc[nH]2)c(Cl)cc1OC(C)C` was -9.365%.
The value for `O=C(O)C(F)(F)F.O=C(c1ccc[nH]1)N1CC[C@@H](OCC2CC2)[C@@H]1Cc1cccnc1` was 9.663%.
The value for `CCc1cc(NCCc2cnccn2)n2nc(C)c(C)c2n1` was -4.525%.
In the case of `O=C(O)C(F)(F)F.O=C(O)C(F)(F)F.O=C(c1ccncc1)N1CC2(CCNCC2)c2cc(Cl)ccc21`, the “Percent Effect” value was found to be 113.8%.
Then `CC(C)c1nc(C2CCCN(C(=O)CCc3cscn3)C2)no1` (centres undefined), with 114.7%.
The value for `O=C1CCC2(CCCN(C(=O)Cc3cccs3)C2)N1` (centres undefined) was -20.18%; that for `CN(CC(=O)NCCC#N)C(c1ccccc1)c1ccccc1` was -3.756%; that for `CS(=O)(=O)N(Cc1ccon1)c1ccc2c(c1)OCO2` was -10.09%.
Take `CC(C)CCNC(=O)c1ccc(Cl)c(NS(C)(=O)=O)c1`: the “Percent Effect” value is listed as 2.284%.
Consider `CC(=O)Nc1nc(C2CCN(C(=O)c3ccncc3)CC2)cs1`, for which the “Percent Effect” value amounted to 108.8%.
Then `Cc1nccn1-c1ccc(CNS(=O)(=O)N2CCCC(C)C2)cn1` (centres undefined), with -3.486%; and `CNS(=O)(=O)c1cccc(C(C)NCc2ccco2)c1` (centres undefined), with -0.2197%.
The value for `Cc1ccccc1CN1CCN(CC(=O)Nc2cccnc2)CC1` was 7.585%; that for `O=C(C1CCCN(Cc2cccnc2)C1)N1CCc2sccc2C1` (centres undefined) was 6.643%.
For `CC(c1nc(-c2ccccc2)no1)N1CC(n2cccn2)C1` (centres undefined), the “Percent Effect” value is recorded as -11.21%.
Take `CC(C)NC(=O)[C@H]1C[C@@H]2[C@@H](C1)OCCN2Cc1nccs1.O=C(O)C(F)(F)F`: the “Percent Effect” value was 0.8743%.
Regarding `COCCN(C)c1ccc(NCc2ccsc2)nc1`, the “Percent Effect” value is reported as -10.25%.
As to `CCc1nc(CNC2CCCc3c2cnn3CC)cs1` (centres undefined), the “Percent Effect” value is on record as 1.475%.
Regarding `CCOCC1CN(C(=O)Cc2ccccn2)Cc2c1cnn2CC` (centres undefined), the “Percent Effect” value is -48.51%.
Then `Cc1nc(CNC(=O)Nc2ccc(N(C)C)nc2)sc1C`, with -4.03%; and `N#Cc1c(SCCN2CCOCC2)sc2c(O)cc(O)nc12`, with 143.1%.
The value for `COc1ccc(CNC(Cc2ccsc2)c2ccc(C)cn2)cc1OC.Cl` (centres undefined) was 112.1%; that for `Cc1ncc2c(n1)CN(CCOCC(F)(F)F)CC2` was -8.792%; that for `COc1ccc(CN(Cc2nc(C)no2)C2CCCCC2)cc1OC` was 113.8%.
As for `CCc1cc(N2CCSCC2)n2nc(C)c(C)c2n1`, the “Percent Effect” value is 8.974%.
`CCn1nc(C)c2ccn(CC(=O)NCC3CCCO3)c(=O)c21` (centres undefined): the “Percent Effect” value is 132.9%.
